Read-outs that look alike come from different tables or passages of the source. Screen size: about 13,000 compounds; about 3,200 (25%) showed an effect of 50% or more. Some of the results follow.
Tested on: P. falciparum stage V gametocytes
Design: BacTiter-Glo ATP luminescence viability of purified stage V gametocytes in 384-well plates, per cent inhibition versus DMSO
Details: 48 h, 5 µM, inhibitor

| SMILES | % Inhibition | % Inhibition (% Inhibition) |
| --- | --- | --- |
| O=C(NC1CCC(CN2CCC(c3c[nH]c4ccccc34)CC2)CC1)c1cc2ccccc2s1 (centres unmarked) [TCMDC-139722] |  | 56.81% |
| COc1ccc(CNc2ccc3nc(N)nc(N)c3c2)cc1 [TCMDC-139002] | 12.04% |  |
| Cc1sc2cc(Cl)cc(Cl)c2c1S(=O)(=O)Nc1ccc2nccc(N3CCNCC3)c2c1 [TCMDC-139444] | 54.96% |  |
| CC(=O)Nc1cccc(CN(Cc2ccc(-c3ccc(CNCc4cccnc4)cn3)cc2)C(=O)Cc2cccnc2)c1 [TCMDC-141604] | -7.365% |  |
| CCN1CCN(c2cc(C)c3cc(NC(=O)c4cccc(C(F)(F)F)c4)ccc3n2)CC1 [TCMDC-125572] | -33.11% |  |
| CCCc1cc(NC2CCN(C)CC2)nc(Nc2cccc(OC)c2)n1 [TCMDC-134001] | 21.8% |  |
| Cc1[nH]nc2ccc(-c3cc(OC[C@@H](N)Cc4ccccc4)cnc3-c3cc4ccccc4s3)cc12 [TCMDC-136352] | 16.97% |  |
| Oc1cc(Nc2ccnc3ccc(I)cc23)c(F)cc1Cl [TCMDC-138500] | -12.42% |  |
| CCOC(=O)c1[nH]c2ccc(F)cc2c1NC(=O)CN1CCN(c2cccc(C(F)(F)F)c2)CC1 [TCMDC-124048] | -41.18% |  |
| Cc1ccc(C2=NNC3(S2)C(=O)N(C)c2ccccc23)cc1 (centres unmarked) [TCMDC-123863] | 24.25% |  |
| O=C(NC1CCC(CN2CCC(c3c[nH]c4ccccc34)CC2)CC1)c1cc2ccccc2s1 (centres unmarked) [TCMDC-139710] |  | -31.58% |
| O=c1ccc2ccc(F)c3c2n1CC3CN1CCC(NCc2cccc(-c3cccs3)c2)CC1 (centres unmarked) [TCMDC-134415] | 19.28% |  |
| COc1cc(NCCCNC(=O)c2ccc(Cl)c(Cl)c2)nc2ccccc12 [TCMDC-140373] | -10.34% |  |
| O=C(/C=C/c1ccc(Cl)c(Cl)c1)N1CCC(NCc2c[nH]c3ccccc23)CC1 [TCMDC-134197] | -0.4755% |  |
| O=C(OCC1CCN(Cc2ccccc2)C1)c1ccc(Cl)cc1 (stereo not drawn) [TCMDC-138995] | -9.252% |  |
| Cc1ccc2c(N/N=C/c3ccccc3[N+](=O)[O-])cc(C)nc2c1 [TCMDC-142071] | 26.69% |  |
| Cc1[nH]c(C)c(-c2ccc(-c3ccccc3F)nc2)c(=O)c1Cl [TCMDC-135927] | 68.96% |  |
| COc1ccccc1C1CC(c2ccccc2)=NN1C(=O)c1ccco1 (stereo not drawn) [TCMDC-124921] | 5.682% |  |
| CCN(CC)CCN(Cc1ccc(-c2ccc(C(F)(F)F)cc2)cc1)C(=O)Cn1c(CCc2ccc(F)c(F)c2F)nc(=O)c2ccccc21 [TCMDC-140952] | 68.69% |  |
| Cc1cc(Nc2cccc(C(F)(F)F)c2)nc(NCc2ccccc2)n1 [TCMDC-125566] | 3.225% |  |
| Cc1cccc2nc(-c3ccc(-c4cccc(C(=O)NCCN5CCCC5)c4)s3)[nH]c12 [TCMDC-132317] | 13.21% |  |
| COc1cc(CCNCC(O)c2ccc([N+](=O)[O-])c(OCc3ccccc3)c2)cc(OC)c1OC (centres unmarked) [TCMDC-132008] | 19.76% |  |

| SMILES | % Inhibition | % Inhibition (% Inhibition) |
| --- | --- | --- |
| COCCNCc1ncsc1-c1ccc2c(Nc3ccc(Oc4ccccc4)cc3)ccnc2c1 [TCMDC-138440] | 7.654% |  |
| COc1ccc2nccc(NN=Cc3cccc(C)n3)c2c1 [TCMDC-142034] | -10.1% |  |
| COc1ccc(CCN(C)CCCCc2ccc(NC(=O)c3cccc4c(=O)c5cc(F)ccc5sc34)cc2)cc1OC [TCMDC-131961] | 94.02% |  |
| CCOC(=O)C(C#N)NC(=O)C=Cc1ccccc1 (centres unmarked) [TCMDC-131634] | -4.008% |  |
| CCN(CCCN1CCCCC1)c1cc(C)nc(Nc2cccc(C(F)(F)F)c2C)n1 [TCMDC-132452] | 62.42% |  |
| Cc1cccc(-c2c(C)nc(N)nc2N)c1 [TCMDC-138072] | 4.683% |  |
| N[C@@H](CCN1CCC(c2cccc(O)c2)CC1)Cc1ccc(F)c(F)c1 [TCMDC-132126] | -7.47% |  |
| Cc1cc(CN2CC[C@H](NC(=O)c3ccc(Cl)c(Cl)c3)C2)ccc1OC1CCN(Cc2ccccc2)CC1 [TCMDC-140282] | -33.37% |  |
| CN(C)CC1CCCN1Cc1ccccc1-c1cnn(C)c(=O)c1Oc1ccccc1F (centres unmarked) [TCMDC-135099] | 9.933% |  |
| N#Cc1cc(C(=O)c2cc(Br)ccc2O)cn(C2CCCCC2)c1=O [TCMDC-123629] | -45.84% |  |
| Cc1ccc(C(=O)Nc2ccc(F)cc2)cc1-c1nc(NC2CC(C)(C)NC(C)(C)C2)nc2c1ccc(=O)n2-c1c(F)cccc1F [TCMDC-135391] | 95.1% |  |
| NCCCCc1c(-c2ccc(Cl)c(Cl)c2)[nH]c2ccc(Cl)cc12 [TCMDC-125841] | 97.12% |  |
| O=C(NCc1ccccc1)c1ccc(C(=O)NCC2CNCCO2)cc1 (centres unmarked) [TCMDC-136507] | 8.876% |  |
| Cc1cccc(CN2CCCC3(CCN(Cc4ccccc4O)C3)C2)c1 (stereo not drawn) [TCMDC-124654] | 29.07% |  |
| c1ccc(Oc2ccc(Nc3ccnc4cc(-c5ccc(CNCCN6CCOCC6)o5)ccc34)cc2)cc1 [TCMDC-138398] | 12.11% |  |
| O=C(CCc1ccccc1)NC(c1ccc(Cl)cc1)c1ccc2cccnc2c1O (centres unmarked) [TCMDC-123537] | 82.06% |  |
| CC(=O)NCCNCc1cccc(C(=O)NCc2cccc(C(F)(F)F)c2)c1 [TCMDC-140900] | 22.07% |  |
| CCc1c(CCNCCCCCCNCCc2ccc([N+](=O)[O-])cc2)ccc(O)c1O [TCMDC-132067] | 69.46% |  |
| CCC[C@@H]([C@@H](CC1CCCCC1)C(=O)N[C@H](C(=O)Nc1nccs1)C(C)(C)SCCNC(=O)OCC)N(O)C=O [TCMDC-137778] | 36.34% |  |
| Fc1ccc2nc(-c3cccc(-c4ccc(CN5CCN(CCN6CCOCC6)CC5)cc4)c3)[nH]c2c1 [TCMDC-133942] | 39.55% |  |
| O=C(Cc1ccccc1)NC(CCN1CCC(N(C2CC2)S(=O)(=O)c2cccc(C(F)(F)F)c2)CC1)c1ccc(Cl)c(Cl)c1 (centres unmarked) [TCMDC-141710] | 20.7% |  |
| COCCn1c(-c2cccc(Cl)c2)nn(-c2ccc([N+](=O)[O-])cc2C#N)c1=S [TCMDC-134719] | 95.24% |  |

— PMC4552634, “A New Set of Chemical Starting Points with Plasmodium falciparum Transmission-Blocking Potential for Antimalarial Drug Discovery” (PLoS ONE, 2015)
